Most compounds without a hit are left out; they make up all but 2.6% or so of the library.
Cruzain Triton = qHTS Assay for Promiscuous and Specific Inhibitors of Cruzain (with detergent); Cruzipain (Trypanosoma cruzi), P25779; purified cruzain, Z-FR-AMC fluorescence, 0.01% Triton; Potency, µM, inactives show max response, negative = inhibition, actives largely listed as inhibitors; 200,000 tested, 0.43% active; AID 1478, 2009;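 note: plate controls were neutral wells for no effect and buffer without enzyme for full effect; nearly all actives have a fitted effect of over 40% in size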
Target sequence (P25779 123-467 limits assumed): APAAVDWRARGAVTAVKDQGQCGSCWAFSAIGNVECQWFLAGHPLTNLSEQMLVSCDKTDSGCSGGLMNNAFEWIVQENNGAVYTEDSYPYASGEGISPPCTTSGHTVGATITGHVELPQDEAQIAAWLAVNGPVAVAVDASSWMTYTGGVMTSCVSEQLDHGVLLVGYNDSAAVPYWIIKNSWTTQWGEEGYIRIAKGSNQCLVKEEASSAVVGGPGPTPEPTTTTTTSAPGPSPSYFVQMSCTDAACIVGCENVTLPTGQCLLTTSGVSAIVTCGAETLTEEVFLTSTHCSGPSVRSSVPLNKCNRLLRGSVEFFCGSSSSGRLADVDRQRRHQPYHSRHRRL
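In this qHTS format, compounds are incubated with 1.5 nM cruzain for 15 min at room temperature before 2 uM Z-FR-AMC is added. Release of AMC is followed at 360/450 nm, and progress is taken as the 60 s fluorescence difference.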
Cruzain inh noDet = qHTS Assay for Promiscuous and Specific Inhibitors of Cruzain (without detergent) | purified cruzain, Z-FR-AMC fluorescence, no detergent | Potency, µM, inactives show max response, negative = inhibition, usual class: inhibitors | 200,000 tested, 2.3% active;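 note: plate controls were enzyme without inhibitor for no effect and buffer without enzyme for full effect; nearly all actives have a fitted effect of over 40% in size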
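Purified cruzain at 1.5 nM, pre-incubated 15 min with compound at room temperature in 100 mM sodium acetate pH 5.5, 5 mM DTT, 0.00005% Triton X-100. Reaction started with 2 uM Z-FR-AMC; AMC fluorescence increase over 60 s gives rate.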
* hit, by the source's call; ? = inconclusive; ! = repeats disagree. Calls come from the whole dose curve; as a rule, active = well fitted curve in the direction sought with a large enough effect; inconclusive = small, poorly fitted or top-dose-only effect, or another doubt; inactive = no such curve, though single readings can be large; an effect the other way counts as inactive or inconclusive. Potency is the fitted concentration of half-maximal effect.

SMILES	Cruzain Triton	Cruzain inh noDet
CC1N=C2c3ccccc3N=C(SCc3cc(=O)n4cc(Cl)ccc4n3)N2C1=O (stereo unspecified)	-11%	-22%
CCN(CC)S(=O)(=O)c1ccc(-c2nnc(SCc3nnc(-c4ccccc4)o3)o2)cc1	3%	25µM*
C=C(C)C1CC=C(C)/C(=N/NC(=S)Nc2ccccc2)C1 (stereo unspecified)	-12%	-18%
C[C@H]1C=C2C=C[C@H](C)[C@H](CC[C@@H]3C[C@@H](O)CC(=O)O3)[C@H]2[C@@H](OC(=O)[C@@H](C)CCO)C1	-10%	?
Cc1cc(C)cc(OCC(=O)Nc2ccc(N3CCN(C(=O)c4ccco4)CC3)cc2)c1	-7%	5%
O=C(CCNS(=O)(=O)c1cccc2nsnc12)Nc1ccc2c(c1)OCCO2	4%	-2%
CCC/C=N/O	-6%	-2%
COc1ccc(-c2csc(N(CCc3ccccc3)C(=O)COc3ccccc3)n2)cc1	3%	13µM*
CC(=O)c1cccc(NC(=O)c2nc(-c3ccccc3)n(-c3ccccc3C)n2)c1	-6%	7.9µM*
CC(/C=C(\NC(=O)c1ccccc1)C(=O)N=Nc1c(O)[nH]c2ccc(C)cc12)=C\c1ccccc1	-2%	25µM*
Clc1ccc(CCNc2nc3ccccc3n3nnnc23)cc1	4%	25µM*
CCOC(=O)c1ccc2c(c1)n(CC)c(/C=C/Nc1ccccc1)[n+]2CC	0%	-23%
CC(C)(C)CC(C)(C)NC(=S)Nc1ccc(S(=O)(=O)N2CCOCC2)cc1	-10%	?
Nc1c(C(=O)Nc2ccc(Cl)cc2F)sc2nc(-c3cccs3)ccc12	-11%	25µM*
CCOC(=O)c1ccc(NC(=O)CSc2nnc(COc3ccccc3OC)n2CC)cc1	3%	5%
CC1=CC(C)C(C(=O)O)C(C(=O)O)C1 (stereo unspecified)	6%	8%
COc1ccc(OCC(=O)Nc2ccc(O)c(-c3nc4ccccc4s3)c2)cc1	-2%	3%
COc1cc2c(cc1NC(=O)CN1CCN(S(=O)(=O)c3ccccc3F)CC1)oc1ccccc12	1%	25µM*
COc1cccc(C(=O)N2CCc3c([nH]c4ccccc34)C2c2ccc(SC)cc2)c1 (stereo unspecified)	5%	19%
CCS(=O)(=O)NCc1ccc2[nH]c3c(c2c1)CCCC3	-6%	-22%
Cc1cc(/C=C2/C(=O)N(C)C(=S)N2C)c(C)n1C1CC1	-9%	-21%
Cc1csc(NC(=O)c2cc([N+](=O)[O-])cc([N+](=O)[O-])c2)n1	-7%	-15%
COc1cccc(OC)c1C(=O)NC(=S)Nc1ccc2c(c1)Cc1ccccc1-2	-24%	16µM*
CCOC(=O)c1c(S(=O)(=O)NCC(=O)N2CCN(c3cc(C)ccc3C)CC2)c(C)n(C)c1C	-3%	?
O=C(Nc1nnc(-c2ccc3c(c2)CCCC3)o1)c1ccccc1Cl	-12%	-5%
SMILES	Cruzain Triton	Cruzain inh noDet
COc1ccccc1CNC(=O)c1cc2c(s1)-c1ccc(Cl)cc1SC2	-5%	-12%
O=C(c1ccc(-c2ccc(Cl)cc2)o1)N1CCN(c2ccc([N+](=O)[O-])cc2Cl)CC1	-4%	7.9µM*
COc1ccc(OCCn2cc(/C=N/NC(=O)c3ccncc3)c3ccccc32)cc1	-8%	?
Cc1ccc(C(C)C)c2oc(=O)cc(-c3ccc(-c4ccc(C(F)(F)F)cc4)cc3)c12	1%	?
Cc1cccc(C)c1Nc1nnc(SCC(=O)Nc2cc(S(=O)(=O)N3CCCCC3)ccc2Cl)s1	-3%	13µM*
CCOC(=O)c1c(-c2ccc(C)o2)csc1NC(=O)CSc1nnc(C)s1	-7%	?
CCOc1ccc(Nc2ncnc3onc(-c4ccc(Cl)cc4)c23)cc1	-9%	-12%
CCOC(=O)CNC(=O)c1ccccc1	-2%	6%
O=C(c1ccco1)[C@@H]1[C@@H]2C(=O)N(c3ccc(Br)cc3)C(=O)[C@@H]2C2c3ccccc3C=CN21 (stereo partly specified)	-4%	13µM*
Brc1ccc(-c2ccc(/C=N/Nc3nc4ccccc4[nH]3)o2)cc1	?	7.9µM*
O=C(CSc1nc2ccccc2nc1Cc1ccc(Cl)cc1)Nc1ccc2c(c1)OCO2	3%	-9%
CCN(C#N)c1nc(NC(C)C)nc(NC(C)C)n1	0%	7%
COc1ccc(CNC(=O)Cn2c(=O)cc(C)c3c(C)nn(-c4cccc(Cl)c4C)c32)cc1	0%	-4%
CCc1nnc(NS(=O)(=O)c2ccc(NC(=S)NC(=O)/C=C/c3ccc(C(C)C)cc3)cc2)s1	14µM*	?
Nc1c(C(=O)Nc2ccc(F)c(F)c2)sc2nc(-c3ccncc3)ccc12	-3%	-3%
O=c1oc2c3c(ccc2c2ccccc12)OCN(Cc1ccc(Cl)cc1)C3	-1%	7%
CNC(=S)N/N=C/c1cn(CCOc2cccc(OC)c2)c2ccccc12	-27%	25µM*
CCCCCOc1ccc(N2C(=O)CC(N(O)c3ccccc3)C2=O)cc1 (stereo unspecified)	-1%	25µM*
Cc1csc2nc(-c3ccc(NS(=O)(=O)c4cc(F)ccc4F)cc3)cn12	-4%	32µM*
CCc1ccc2nc3sc(C(=O)N4CCc5ccccc54)c(N)c3cc2c1	-3%	25µM*
CC1CN(C(=O)Nc2ccc3snnc3c2)c2ccccc21 (stereo unspecified)	-7%	-11%
Brc1cc2c(cc1/C=N/Nc1nc3ccccc3s1)OCO2	-6%	20µM*
COC(=O)c1c(NC(=O)CN(c2ccccc2)S(C)(=O)=O)sc2c1CCCC2	-6%	?
C/[N+]([O-])=C1\Cc2ccccc2C1=O	-5%	-1%
CCOC(=O)C1=C(C)NC(=S)NC1c1ccc(OC(=O)c2ccco2)cc1 (stereo unspecified)	-8%	?
SMILES	Cruzain Triton	Cruzain inh noDet
COc1ccccc1[C@@H]1C(c2cccc(Cl)c2)=NN(c2ccccc2)[C@H]1C(=O)N1CCOC1=O	1%	25µM*
COc1ccc(CC(=O)c2ccc(OC)c(OC)c2C)cc1OC	-2%	-5%
COc1ccc2[nH]c3nc(SCc4nnc(-c5ccccc5)o4)nnc3c2c1	-1%	-1%
COCCn1c(=NC(=O)c2ccc(S(=O)(=O)N3CCc4ccccc4C3)cc2)sc2cc(OC)ccc21	-3%	4µM*
COc1ccc(Oc2nnc(-c3ccccc3)cc2C#N)cc1	-4%	1%
CC1CCc2c(sc(NC(=O)c3cc(-c4ccc(Br)cc4)on3)c2C(N)=O)C1 (stereo unspecified)	-1%	0%
CCOC(=O)c1c(NC(=O)CSc2c[nH]c3ccccc23)sc2c1CCCC2	-1%	25µM*
CCCc1cc(=O)oc2cc(C)c(CN3CCCC3)c(O)c12	-15%	9%
COC(=O)c1c(NC(=O)c2nc(SC)ncc2Cl)sc2c1CCCC2	-1%	-15%
CCCCCCc1cc2cc(S(=O)(=O)c3ccc(C)cc3)c(=O)oc2cc1O	-12%	-21%
CCOc1cccc(Oc2ncccc2C(=O)/C(C#N)=C/N(C)C)c1	4%	0%
C=CCn1c(SCc2c(C)noc2C)nc2sc(C)c(C)c2c1=O	-3%	15%
O=C(CSc1ncnc2ccccc12)c1ccc2c(c1)OCCO2	-6%	-5%
CCCC1=Nc2cc(C(=O)NCC(C)c3ccccc3)ccc2Sc2ccccc21 (stereo unspecified)	-3%	?
O=C(CCCn1ncn2c(cc3occc32)c1=O)NCc1ccccc1F	-3%	17%
Cc1ccc(NC(=O)Cn2cc(S(=O)(=O)N3CCN(c4ccccc4F)CC3)c3ccccc3c2=O)cc1F	-2%	7.9µM*

Source: PubChem BioAssay (National Center for Advancing Translational Sciences (NCATS))
